Source: PubChem (National Center for Advancing Translational Sciences (NCATS))
A selection: hits, their analogues and other compounds. The true share with any hit is near 5.4%.
PNC inhibitor: perinucleolar compartment assembly inhibition; PC3M PTB-GFP, PNC prevalence imaging, 16 h; hits give low values; 3.1% of 140,000 active; activity change (PNC), negative = inhibition, % at 10 µM;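 active = readout at or below -70, meaning at least 70% loss of cells showing the perinucleolar compartment, a nuclear body marking cancer cells; inconclusive = readout between -30 and a set limit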
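Compounds are pinned in duplicate onto adhered PC3M cells stably expressing GFP-tagged PTB and incubated 16 h at 37 C. Cells are then fixed, nuclei stained with Hoechst, and PNC-positive cells counted.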
IMPase Li cell: membrane-permeable IMPase blocker, potentiated with lithium | Potency, µM (series often up to 59.4 µM), usual class: inhibitors | CHO-M1 cells, IP1 TR-FRET (IP-One), carbachol + lithium | 0.35% of 210,000 active;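 also: IP1 builds up when IMPase is blocked and the TR-FRET signal falls; nearly all actives have a fitted effect of over 50% in size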
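Concentration–response in CHO-M1 cells, lithium-potentiated; 30 min at 37C. IP1 detected by competitive TR-FRET after 10 min lysis at RT. Hill-fitted AC50.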
IMPase inh: cell-permeable inhibitors of inositol monophosphatase (IMPase). CHO-M1 cells, IP1 accumulation, HTRF TR-FRET ratio. AID 901. inhibition (IP1 accumulation), % at 46.1 µM. 120,000 tested, under 10 active; active = well fitted curve in the direction sought with a large enough effect in the signal ratio, not every such curve was filed as active; inconclusive = small, poorly fitted or top-dose-only effect, or a change in a side signal; inactive = no such curve, though single readings can be large or run the other way; the % refers to the signal ratio;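 also: cells stimulated with carbachol in lithium chloride buffer; higher means more IMPase inhibition seen as more IP1 and lower FRET ratio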
Target sequence (P97697 whole entry, looked up): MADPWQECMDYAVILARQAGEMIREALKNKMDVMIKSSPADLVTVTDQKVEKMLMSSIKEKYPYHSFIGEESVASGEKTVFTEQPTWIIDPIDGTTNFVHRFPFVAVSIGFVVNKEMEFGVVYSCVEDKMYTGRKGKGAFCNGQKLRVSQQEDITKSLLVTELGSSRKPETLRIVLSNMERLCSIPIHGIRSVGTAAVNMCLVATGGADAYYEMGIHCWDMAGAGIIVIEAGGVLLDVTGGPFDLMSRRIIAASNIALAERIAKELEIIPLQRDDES
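The IP-One HTRF competitive assay in carbachol-stimulated CHO-M1 cells quantifies cellular IP1. Compounds spanned up to 46 uM final, and activity is expressed as AC50 from concentration-response fits of the ratio and donor data.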
12-hLO inh: blocks human 12-lipoxygenase activity | 0.12% of 150,000 active | purified 12-hLO, xylenol orange hydroperoxide absorbance | Potency, µM (top dose mostly 57.1 µM), usual class: inhibitors; also: nearly all actives have a fitted effect of over 55% in size
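Xylenol orange chromogenic assay: hydroperoxide from 12hLO oxidises Fe(II), giving red-shifted Fe(III)-XO absorbance. Conditions: 150 nM enzyme, 40 uM arachidonic acid, 25 mM Hepes pH 7.0, 0.01% Triton X-100, 30 min, room temperature.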
HPGD inh: blocks human HPGD enzyme activity. P15428. purified HPGD, NADH fluorescence kinetic, PGE2 substrate. Potency, µM, actives largely listed as inhibitors. 4.3% of 150,000 active; active = well fitted inhibition curve with a large enough effect, not every such curve was filed as active; inconclusive = small, poorly fitted or top-dose-only effect, or another doubt; inactive = no such curve, though single readings can be large or run the other way
Target sequence (P15428 whole entry, looked up): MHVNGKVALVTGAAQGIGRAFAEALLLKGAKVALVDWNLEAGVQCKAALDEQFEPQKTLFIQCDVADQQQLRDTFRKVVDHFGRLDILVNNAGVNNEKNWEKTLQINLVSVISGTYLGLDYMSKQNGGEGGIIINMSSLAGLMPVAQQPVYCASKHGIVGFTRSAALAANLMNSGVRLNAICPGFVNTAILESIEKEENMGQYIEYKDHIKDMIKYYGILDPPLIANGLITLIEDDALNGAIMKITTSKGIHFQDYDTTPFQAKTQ
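20 nM HPGD preincubated 15 min at room temperature with compound in 50 mM Tris-HCl pH 8, 0.01% Tween 20. Started with 1 mM NAD+ and 30 uM prostaglandin E2; NADH fluorescence (360/450 nm) read 5 times over 30-s intervals, last minus first.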
ALOX15B inhib: inhibitors of human 15-lipoxygenase 2 (ALOX15B) | O15296 | 0.56% of 110,000 active | purified 15hLO-2, xylenol orange hydroperoxide absorbance | Potency, µM (titrated, usually from 57.1 µM), most hits filed as inhibitors; also: nearly all actives have a fitted effect of over 60% in size
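Enzyme 50 nM, AA 45 uM, 25 mM Hepes pH 7.5 + 0.01% Triton X-100; cpd preinc 15 min RT, rxn 90 min RT; stop/detect with 200 uM XO + 300 uM Fe(II) in 50 mM H2SO4, 30 min; A573/A405.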
Numbers stand for hits; [ ] = remark or other dose. Unless noted, calls follow the shape of the dose curve; as a rule, active = well fitted curve in the direction sought with a large enough effect; inconclusive = small, poorly fitted or top-dose-only effect, or another doubt; inactive = no such curve, though single readings can be large; an effect the other way counts as inactive or inconclusive.

COc1ccc(CC(=O)Nc2ccc(-c3noc(-c4ccc(Cl)cc4)n3)cc2)cc1 was read as PNC inhibitor inactive, IMPase Li cell inactive, IMPase inh inactive, 12-hLO inh inactive and HPGD inh inactive.
`COc1ccc(NC(=O)c2ccc(-c3ccc([N+](=O)[O-])cc3)o2)cc1OC` gave PNC inhibitor inactive, IMPase Li cell inactive, 12-hLO inh inactive and HPGD inh inactive.
CCN(CC)c1ccc(NC(=O)CSc2ccsc2[N+](=O)[O-])c(C)c1 was read as PNC inhibitor inactive, IMPase Li cell inactive, 12-hLO inh inactive and HPGD inh 12.6µM.
`CC(C)C(=O)Nc1nnc(CSCc2ccccc2F)s1` gave PNC inhibitor inactive, IMPase Li cell inactive, IMPase inh inactive, 12-hLO inh inactive, HPGD inh inactive and ALOX15B inhib inactive.
Screening Cn1cc(Cl)c(-c2n[nH]c(=S)n2-c2ccc(F)cc2)n1 returned PNC inhibitor inactive, IMPase Li cell inconclusive, 12-hLO inh inactive and HPGD inh inactive.
Screening S=c1[nH]c2ccc(Cl)cc2[nH]1 returned PNC inhibitor inactive, IMPase Li cell inactive, IMPase inh inactive, 12-hLO inh inactive and HPGD inh 10µM.
CC(C)NC(=O)CC(c1ccccc1)c1cc(Br)ccc1O (stereo not given) was read as PNC inhibitor inconclusive, IMPase Li cell inactive, IMPase inh inactive, 12-hLO inh inactive, HPGD inh 25µM and ALOX15B inhib inactive.
CC(O)CN=c1cc(-c2ccccc2)oc2ccc(Cl)cc12 (stereo not given) was read as PNC inhibitor inactive, IMPase Li cell inactive, IMPase inh inactive, 12-hLO inh inactive, HPGD inh inactive and ALOX15B inhib inactive.
Screening O=C(C1CC(c2ccc(F)cc2)=NO1)N1CCc2ccccc2C1 (stereo not given) returned PNC inhibitor inactive, IMPase Li cell inactive, IMPase inh inactive, 12-hLO inh inactive, HPGD inh 20µM and ALOX15B inhib inactive.
CCOC(=O)c1c(NC(=O)/C=C/c2ccccc2)sc2c1CCCC2 was read as IMPase inh inactive.
For CCNc1ncc2nc(-c3cn(C)c4ccccc34)c(=O)n(-c3ccccc3)c2n1 the results were IMPase Li cell inactive and ALOX15B inhib inactive.
`Cn1c(=O)[nH]c(=O)c2c1nc(NCCCn1ccnc1)n2Cc1ccccc1` gave PNC inhibitor -102, IMPase Li cell inactive, IMPase inh inactive, 12-hLO inh inactive, HPGD inh inactive and ALOX15B inhib inactive.
`Cc1nc2ccccc2n1-c1ccccc1` gave PNC inhibitor inconclusive, IMPase Li cell inactive, IMPase inh inactive, 12-hLO inh inactive, HPGD inh inactive and ALOX15B inhib inactive.
For Cc1cccn2c(=O)c(C=Nc3ccccc3)c(NCCO)nc12 the results were PNC inhibitor inactive, IMPase Li cell inactive, IMPase inh inactive, 12-hLO inh inactive, HPGD inh inconclusive and ALOX15B inhib inactive.
Screening Cc1cccc(NC(=O)CSc2nc3ccccc3nc2N2CCOCC2)c1C returned IMPase inh inactive.
Cc1ccc(NS(=O)(=O)c2ccc(CCC(=O)N3CCCC3)cc2)cc1 was read as IMPase Li cell inactive.
For CCN(C(=O)CSc1nc2nc(C)cc(C)n2n1)c1cccc(C)c1 the results were PNC inhibitor inactive, IMPase Li cell inactive, IMPase inh inactive, 12-hLO inh inactive, HPGD inh 25µM and ALOX15B inhib inactive.
O=C(O)c1ccc2oc(SCC(=O)N3CCCCC3)nc2c1 was read as PNC inhibitor inactive, IMPase Li cell inactive, IMPase inh inactive, 12-hLO inh inactive, HPGD inh 8.9µM and ALOX15B inhib inactive.
Screening Cc1cc(SCC(=O)N/N=C/c2ccc(O)c(O)c2)c(C)cc1Br returned PNC inhibitor inactive, IMPase Li cell inactive, IMPase inh inactive, 12-hLO inh inconclusive, HPGD inh 2.8µM and ALOX15B inhib inconclusive.
For O=c1c2ccccc2nc(SCc2nc3ccccc3s2)n1Cc1ccco1 the results were PNC inhibitor -85, IMPase Li cell inactive, IMPase inh inactive, 12-hLO inh inactive, HPGD inh inactive and ALOX15B inhib inactive.
